Assay results taken from the supplement of paper PMC8728848.
Shown is part of a subset that was picked to be rich in the strongest signals.

Key:
Assay in all cases: glycan array binding signal (z-score within array); higher = stronger binding
Details in all cases: glycan notation: IUPAC condensed, linker removed; mutation: N288D, K313I
[1] = target: GlcNAc(b1-2)[GlcNAc(b1-4)]Man(a1-3)[GlcNAc(b1-4)][GlcNAc(b1-2)[GlcNAc(b1-6)]Man(a1-6)]Man(b1-4)GlcNAc(b1-4)[Fuc(a1-6)]GlcNAc
Summary of the method: (§1)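 Columns mapping to the same glycan were averaged after glycan names were converted to IUPAC-condensed notation. The data come from 3228 arrays in the Consortium for Functional Glycomics database, limited to those with an available protein sequence. Binding is reported as a within-array Z-score averaged across arrays of one protein sequence and across linkers.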

[2] = target: GlcNAc(b1-2)[GlcNAc(b1-6)]Man(a1-6)[GlcNAc(b1-2)Man(a1-3)]Man(b1-4)GlcNAc(b1-4)GlcNAc
Summary of the method: as §1

[3] = target: GlcNAc(b1-2)[GlcNAc(b1-6)]Man(a1-6)[GlcNAc(b1-4)][GlcNAc(b1-2)Man(a1-3)]Man(b1-4)GlcNAc(b1-4)GlcNAc
Summary of the method: as §1

[4] = target: GlcNAc(b1-3)Gal(b1-4)GlcNAc
Summary of the method: as §1

[5] = target: GlcNAc(b1-3)Gal(b1-4)GlcNAc(b1-2)[GlcNAc(b1-3)Gal(b1-4)GlcNAc(b1-6)]Man(a1-6)[GlcNAc(b1-3)Gal(b1-4)GlcNAc(b1-2)Man(a1-3)]Man(b1-4)GlcNAc(b1-4)GlcNAc
Summary of the method: as §1

[6] = target: GlcNAc(b1-3)Gal(b1-4)GlcNAc(b1-3)Gal(b1-4)GlcNAc(b1-2)[GlcNAc(b1-3)Gal(b1-4)GlcNAc(b1-3)Gal(b1-4)GlcNAc(b1-6)]Man(a1-6)[GlcNAc(b1-3)Gal(b1-4)GlcNAc(b1-3)Gal(b1-4)GlcNAc(b1-2)Man(a1-3)]Man(b1-4)GlcNAc(b1-4)[Fuc(a1-6)]GlcNAc
Summary of the method: as §1

[7] = target: GlcNAc(b1-3)Gal(b1-4)GlcNAc(b1-3)Gal(b1-4)GlcNAc(b1-3)Gal(b1-4)GlcNAc(b1-2)[GlcNAc(b1-3)Gal(b1-4)GlcNAc(b1-3)Gal(b1-4)GlcNAc(b1-3)Gal(b1-4)GlcNAc(b1-6)]Man(a1-6)[GlcNAc(b1-3)Gal(b1-4)GlcNAc(b1-3)Gal(b1-4)GlcNAc(b1-3)Gal(b1-4)GlcNAc(b1-2)Man(a1-3)]Man(b1-4)GlcNAc(b1-4)[Fuc(a1-6)]GlcNAc
Summary of the method: as §1

[8] = target: GlcNAc(b1-3)Gal(b1-4)GlcNAc(b1-3)Gal(b1-4)GlcNAc(b1-3)Gal(b1-4)GlcNAc(b1-3)Gal(b1-4)GlcNAc(b1-2)Man(a1-3)[GlcNAc(b1-3)Gal(b1-4)GlcNAc(b1-3)Gal(b1-4)GlcNAc(b1-3)Gal(b1-4)GlcNAc(b1-3)Gal(b1-4)GlcNAc(b1-2)Man(a1-6)]Man(b1-4)GlcNAc(b1-4)[Fuc(a1-6)]GlcNAc
Summary of the method: as §1

[9] = target: GlcNAc(b1-3)Gal(b1-4)GlcNAc(b1-6)[GlcNAc(b1-3)]Gal(b1-4)GlcNAc
Summary of the method: as §1

GlcNAc(b1-3)GalNAc = target: GlcNAc(b1-3)GalNAc
Summary of the method: as §1

[10] = target: GlcNAc(b1-3)[GlcNAc(b1-6)]Gal(b1-4)GlcNAc
Summary of the method: as §1

Kdn(a2-3)Gal(b1-3)GlcNAc = target: Kdn(a2-3)Gal(b1-3)GlcNAc
Summary of the method: as §1

[11] = target: Neu5Ac(a2-3)Gal(b1-3)GlcNAc(b1-6)GalNAc
Summary of the method: as §1

[12] = target: Neu5Ac(a2-3)Gal(b1-3)[Fuc(a1-4)]GlcNAc(b1-3)Gal(b1-3)[Fuc(a1-4)]GlcNAc
Summary of the method: as §1

[13] = target: Neu5Ac(a2-3)Gal(b1-3)[Neu5Ac(a2-6)]GlcNAc(b1-3)[Fuc(a1-3)[Gal(b1-4)]GlcNAc(b1-6)]Gal(b1-4)Glc
Summary of the method: as §1

[14] = target: Neu5Ac(a2-3)Gal(b1-4)GlcNAc(b1-6)GalNAc
Summary of the method: as §1

[15] = target: Neu5Ac(a2-3)Gal(b1-4)GlcNAc6S
Summary of the method: as §1

[16] = target: Neu5Ac(a2-3)Gal(b1-4)[Fuc(a1-3)]GlcNAc(b1-2)Man
Summary of the method: as §1

[17] = target: Neu5Ac(a2-3)Gal(b1-4)[Fuc(a1-3)]GlcNAc(b1-3)Gal
Summary of the method: as §1

[18] = target: Neu5Ac(a2-3)Gal(b1-4)[Fuc(a1-3)]GlcNAc(b1-3)GalNAc
Summary of the method: as §1

[19] = target: Neu5Ac(a2-6)Gal(b1-4)GlcNAc(b1-2)Man(a1-6)[GlcNAc(b1-2)Man(a1-3)]Man(b1-4)GlcNAc(b1-4)GlcNAc
Summary of the method: as §1

[20] = target: Neu5Ac(a2-6)Gal(b1-4)GlcNAc(b1-2)Man(a1-6)[Man(a1-3)]Man(b1-4)GlcNAc(b1-4)GlcNAc
Summary of the method: as §1

[21] = target: Neu5Ac(a2-6)Gal(b1-4)GlcNAc(b1-3)Gal(b1-4)GlcNAc(b1-6)[Gal(b1-3)]GalNAc
Summary of the method: as §1

[22] = target: Neu5Ac(a2-6)Gal(b1-4)GlcNAc(b1-6)GalNAc
Summary of the method: as §1

[23] = target: Neu5Ac(a2-8)Neu5Ac(a2-8)Neu5Ac(a2-8)Neu5Ac(a2-3)[GalNAc(b1-4)]Gal(b1-4)Glc
Summary of the method: as §1

Neu5Ac(b2-6)GalNAc = target: Neu5Ac(b2-6)GalNAc
Summary of the method: as §1

[24] = target: Neu5Ac9Ac(a2-3)Gal(b1-4)GlcNAc
Summary of the method: as §1

B1: Langerin (Homo sapiens), Q9UJ71 (protein)
chain: STLNAQIPELKSDLEKASALNTKIRALQGSLENMSKLLKRQNDILQVVSQGWKYFKGNFYYFSLIPKTWYSAEQFCVSRNSHLTSVTSESEQEFLYKTAGGLIYWIGLTKAGMEGDWSWVDDTPFNKVQSARFWIPGEPNDAGNNEHCGNIKAPSLQAWNDAPCDITFLFICKRPYVPSEP
B1 was tested, and the “glycan array binding signal (z-score)” value [1] was 1.91, the “glycan array binding signal (z-score)” value [2] was -0.239 and the “glycan array binding signal (z-score)” value [3] was 0.046. The “glycan array binding signal (z-score)” value [4] was 1.72, the “glycan array binding signal (z-score)” value [5] was 2.14 and the “glycan array binding signal (z-score)” value [6] was 16.7. The “glycan array binding signal (z-score)” value [7] was 0.284, the “glycan array binding signal (z-score)” value [8] was 2.34 and the “glycan array binding signal (z-score)” value [9] was 5.4. For the same binder, the “glycan array binding signal (z-score)” value (GlcNAc(b1-3)GalNAc) was -0.205, the “glycan array binding signal (z-score)” value [10] was 4.87 and the “glycan array binding signal (z-score)” value (Kdn(a2-3)Gal(b1-3)GlcNAc) was -0.115. For the same binder, the “glycan array binding signal (z-score)” value [11] was -0.092, the “glycan array binding signal (z-score)” value [12] was -0.088 and the “glycan array binding signal (z-score)” value [13] was -0.298. For the same binder, the “glycan array binding signal (z-score)” value [14] was -0.165, the “glycan array binding signal (z-score)” value [15] was -0.294 and the “glycan array binding signal (z-score)” value [16] was -0.159. The “glycan array binding signal (z-score)” value [17] was -0.338, the “glycan array binding signal (z-score)” value [18] was 0.034 and the “glycan array binding signal (z-score)” value [19] was -0.278. For the same binder, the “glycan array binding signal (z-score)” value [20] was -0.187, the “glycan array binding signal (z-score)” value [21] was -0.179 and the “glycan array binding signal (z-score)” value [22] was 0.078. The “glycan array binding signal (z-score)” value [23] was -0.254, the “glycan array binding signal (z-score)” value (Neu5Ac(b2-6)GalNAc) was -0.196 and the “glycan array binding signal (z-score)” value [24] was -0.434.
